# Experimental data reported in PMC12136788.
# Residue numbers refer to the chain shown, from its start. Over roughly 24,000 sequences, “enrichment r” has its median near 0.99; the highest 2% begin near 3.7. The entries come from a sample that favours the highest values as a whole.
# T1: UNK ZnF1-3 (human, UniProt Q9C0B0 31-174)
# T1 sequence: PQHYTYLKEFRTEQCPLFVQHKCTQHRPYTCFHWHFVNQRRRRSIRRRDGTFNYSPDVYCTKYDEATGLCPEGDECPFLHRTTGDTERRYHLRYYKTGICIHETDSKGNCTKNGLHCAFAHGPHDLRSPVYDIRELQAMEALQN
# B1: chr7:54823571:54823572:-_ENSG00000132432_ENST00000352861|hu_mus|hu_hu_hu_mus_False|98_98 (ssRNA)
# RNA: GGGAGUUCUACAGUCCGACGAUCUCCCAUGAUAGCAAAUCCUAUUGCUGUAGCCAUGGCAAUCUUCUGGAAUUCUUUUCUGUCGGGUUUGGUGCAUCUUUUAACCAGCCGAAUUGAGUCCUUUACAAACUGCCGGCUGGGCUCCAACAGAGGAUUGAGCAUCA
# B2: 80410323_80421071_410_CDS_ENSMUSG00000027002_ENSMUST00000028386|mouse|control|control (ssRNA)
# RNA: GGGAGUUCUACAGUCCGACGAUCCACAGCAGAUUCCAGGUUUUUGUCAAUAAGGUAGGAGGGUUUAGCCUUGGGGUCGCCACAUGCCUUCUUGAUGUUGUAGAGGCGCGUGAGCAUGCCGACGCCCCGGUCGUUGAGGAUGGUCAACAGAGGAUUGAGCAUCA
# B3: chr7:75932113:75932114:+_ENSG00000106211_ENST00000248553|hu_hu|hu_hu_hu_mus_False|8_88 (ssRNA)
# RNA: GGGAGUUCUACAGUCCGACGAUCCUGCGACCACUCAUCGGGCAACCGGGGCAGCCCGAAAGCUUGAUCGAAGAGGCGGCUGUGUGCAGGGUACCAGUCCCGGAAUGGUUCCCAGCUCGGGCUCCGCAGCGAGAAGGAGGGCACCAACAGAGGAUUGAGCAUCA
# B4: chr7:149838072:149838073:-_ENSMUSG00000048583_ENSMUST00000000033|mus_mus|motif|central (ssRNA)
# RNA: GGGAGUUCUACAGUCCGACGAUCGAUCACUGCUCCCGUUAUGUAGGGAAUGGGUACAAUUGAUUAUGAGCGCAUAAAAAGCGGAGGAGGGAUUAAAAAAAAAAGGAAAAAACCGGCCCCAGAAAUAAAAAGAGGGGAAUAGAUCAACAGAGGAUUGAGCAUCA
# B5: chr7:149838072:149838073:-_ENSMUSG00000048583_ENSMUST00000000033|mus_mus|FALSE|FALSE (ssRNA)
# RNA: B4 RNA with G82U, G83A
# B6: chr3:94910677:94910678:-_ENSMUSG00000028126_ENSMUST00000107236|mus_mus|motif|central (ssRNA)
# RNA: GGGAGUUCUACAGUCCGACGAUCACUUGAGCCGGGCCCCGGGAGUCCCGCGUCUCGGAUAGAACAAACCUAAAGGAAAACCGGGGCACCUGAGGUGCCCCCAAAAGCGAAUGCCCCCCCUCCCUCACCUCCCCAGCCACUGCCCAACAGAGGAUUGAGCAUCA
# B7: chr2:25961539:25961540:-_ENSG00000143970_ENST00000336112|hu_mus|FALSE|FALSE (ssRNA)
# RNA: GGGAGUUCUACAGUCCGACGAUCGAGUAAUGGAAAGCCUGCUCAUAACAAACCAUUUAACCCAAGAGCUCAUGAAACUUUAAGAGGAGGAAAGCAGCAUAGAGCAAUCAGAAUGGUAACUGAAGGGACCGUUCUAUGUAGGACCAACAGAGGAUUGAGCAUCA
# B8: chr2:47388980:47388981:-_ENSG00000143933_ENST00000272298|hu_mus|hu_hu_hu_mus_True|8_68 (ssRNA)
# RNA: GGGAGUUCUACAGUCCGACGAUCUUCAUCUGUUAACUUCUCGCCAAGGUUUGUCAUCACAUGGCGAAGUUCUGCAGCACUAAUAUAGCCAUUGCCAUCCUUAUCAAACACACGGAAUGCUUCUCUAAUUUCUUCUUCACUGUCCAACAGAGGAUUGAGCAUCA
# B9: 160109231_160113639_413_CDS_ENSG00000112096_ENST00000546260|human|control|control (ssRNA)
# RNA: GGGAGUUCUACAGUCCGACGAUCAACUUCAGUGCAGGCUGAAGAGCUAUCUGGGCUGUAACAUCUCCUGGAAAACUCGGAACCGGUACAAAUACGAAGCGAGUUCUCCUCCACGGAGAGGCCCGUCCGUAUGGGGCCUGGCUCCAACAGAGGAUUGAGCAUCA
# B10: chr4:144460044:144460045:+_ENSG00000153147_ENST00000283131|hu_mus|hu_hu_hu_mus_False|28_78 (ssRNA)
# RNA: GGGAGUUCUACAGUCCGACGAUCACGGUCCAUAGCCUGAAGAUCAACUUGCGGAUUCCAAUCAGAAUCAUAUAAAAUGACUACAUCAGCAGUUGCAAGAUUGAUGCCAAGACCACCAGCACGUGUGCUUAGCAUAAAUACAAACAACAGAGGAUUGAGCAUCA
# B11: chr6:41756983:41756984:+_ENSG00000214736_ENST00000398881|hu_mus|FALSE|FALSE (ssRNA)
# RNA: GGGAGUUCUACAGUCCGACGAUCAUCAAUGUCACUCAAGUUCCUGGCCAGCCAGACUCCCGCAGCAAAGAGUCCCAAAUUGAGGAUCAAGUUCCUCCGGAAGUCGUUUCGAUCGGUGGCGAAGCGGAAGACACCGCGGAGCCACAACAGAGGAUUGAGCAUCA
# B12: 40918001_40923414_123_3pUTR_ENSMUSG00000028423_ENSMUST00000098143|mouse|control|control (ssRNA)
# RNA: GGGAGUUCUACAGUCCGACGAUCAGCAGCAUCUGUAUUGAAUUUAAAAGUGCCUGAGACCGGAGGCGCCUCCGCCAUCCCGUGCCGCAGCACCUCAAGCGAGCCCCGCCACCGAGCGAAGGCUGUCACCUGGUCACGUGUCCCCAACAGAGGAUUGAGCAUCA
# B13: chr7:140404665:140404666:+_ENSG00000090266_ENST00000247866|hu_hu|hu_hu_hu_mus_False|1_28 (ssRNA)
# RNA: GGGAGUUCUACAGUCCGACGAUCUGCUCCUACUCGUCCAGAGAGUUUACAGUGUCAGUCCUCGUCAUCAGGAGGGAUUCCCAGUUCUUCAUCUGUCCACUGUGAAGGAUCAGGAUAUGAAAAGUGACCCAGCACAGCUUCUGACAACAGAGGAUUGAGCAUCA
# B14: 48821072_48822033_622_CDS_ENSG00000108848_ENST00000240304|human|control|control (ssRNA)
# RNA: GGGAGUUCUACAGUCCGACGAUCUGCAGCAAAGCUUUCAAUUGUCGACGUUGUGGACCUUAGCAGUUCUCUCUCUUCUUUUAAUUGCUCAACUAAUUUCAUCAUCCCCUGGGCUUCUUCUACUUUUCCUUCAGACCCUAAUUCCAACAGAGGAUUGAGCAUCA
# B15: chr1:32384726:32384727:-_ENSG00000184007_ENST00000602725|perfect_dup|FALSE|FALSE (ssRNA)
# RNA: GGGAGUUCUACAGUCCGACGAUCAGGAGGAAAUCAAUAAAUCUUGAAAUGUUCCGCAGCAGAAAACAUUAAAAAGACCACUAAAAUGCCUAUUAUUGAUCACUAUUUUCUCUAUUCAACUUGCUUGUUCCUUAGGAAGCUUCUCAACAGAGGAUUGAGCAUCA
# B16: chr13:9170561:9170562:+_ENSMUSG00000033499_ENSMUST00000091829|mus_mus|motif|central (ssRNA)
# RNA: GGGAGUUCUACAGUCCGACGAUCCCAUCAGCCCCCAUCCAUCUGCUGGACACCCUACCAAUGCGCACUUGUAGACCAACGGUUAAAAAAAAAAAAAAAGGAAGUAGCAGAGUUCCCUUAAUUUAGAAAAACUCAUUAUAGCUUCAACAGAGGAUUGAGCAUCA
# B17: chr18:67805652:67805653:+_ENSMUSG00000024537_ENSMUST00000025418|mus_hu|FALSE|FALSE (ssRNA)
# RNA: GGGAGUUCUACAGUCCGACGAUCAUACUUAAUAAAAAUGGAUCUUAACUGUAGAGCCACCAGCUUUCUUGAAGGCAAUGAAUACACUUCAGCAUUUAUGCUAAGUUCUGUUGAAUUUCCUUCUGUGGUCGCAUAUGGAUUGUUCAACAGAGGAUUGAGCAUCA
# B18: chr13:9170561:9170562:+_ENSMUSG00000033499_ENSMUST00000091829|mus_mus|FALSE|FALSE (ssRNA)
# RNA: B16 RNA with G80U, G81A
# B19: 30503004_30509812_319_CDS_ENSG00000126858_ENST00000394692|human|control|control (ssRNA)
# RNA: GGGAGUUCUACAGUCCGACGAUCCAGAUCAGAUUUGUUCCCAACCAAUAUUAAAGGCAGCCUGCUGUCUUUGUCUGUUCUUUCAUUUAUGAGAGGAAUCCAUCGACUUGUUACCUUAUCAAUAGAAUGCUUGUUGUUAACGGCCAACAGAGGAUUGAGCAUCA
# B20: chr13:9170561:9170562:+_ENSMUSG00000033499_ENSMUST00000091829|mus_hu|FALSE|FALSE (ssRNA)
# RNA: GGGAGUUCUACAGUCCGACGAUCCACUGGCCCUCAUUCAUCUGCGGGGACGUUCUAGAGAUAUGCACUUACAGACCAGUUACUUAAAAAAAAAAAAAAAAAGCAGAGUUCCCUUAAUUUAGAAAAACUCACUAUAUAUAGCUUCAACAGAGGAUUGAGCAUCA
# B21: chr2:43450610:43450611:-_ENSG00000152518_ENST00000282388|hu_mus|FALSE|FALSE (ssRNA)
# RNA: GGGAGUUCUACAGUCCGACGAUCGUUAAAUAGUUUUUCAUAUUGAGUUGUGGUGCAGUGGUGCGGAUCAACUCAGAACAACUAAAAAUGAAGCACUUAUUUCCCAACAACUAUGAACUGAGCUCUGCCCAUAGCUUCCAGAGACAACAGAGGAUUGAGCAUCA
# B22: chr7:108137184:108137185:-_ENSG00000135241_ENST00000257694|hu_mus|motif|central (ssRNA)
# RNA: GGGAGUUCUACAGUCCGACGAUCUCGAUAGAGUUCCUCACAUUCAUCCAGCGGCAUGUGAAACAAUCCCAGCAUAAAUGCGGAUAUGGCCCCUGUGCUUACUCCACAGAUGUAAUCAAAAAGCUGAUGAAUCGGCUUCUGAGUCAACAGAGGAUUGAGCAUCA
# Target: T1, UNK ZnF1-3
# Test: nsRBNS (natural sequence RNA bind-n-seq); RBNS binding buffer (assumed for nsRBNS): 25 mM Tris pH 7.5, 150 mM KCl, 3 mM MgCl2, 0.01% Triton X-100, 500 ug/ml BSA, 20 U/ml SUPERase-In, 4 C; UNK is unkempt and MSI1 is Musashi-1; names of the RNAs are library labels; protein concentration not given here; high values mean tight binding
row,Binder,binding signal [enrichment R]
1,B1,0.647
2,B2,0.855
3,B3,1.63
4,B4,9.4
5,B5,11
6,B6,2
7,B7,3.45
8,B8,0.795
9,B9,0.808
10,B10,1.2
11,B11,1.55
12,B12,1.06
13,B13,1.15
14,B14,0.686
15,B15,0.842
16,B16,4.58
17,B17,1.04
18,B18,5.05
19,B19,0.92
20,B20,6.5
21,B21,1.32
22,B22,1.13
